The record followed here is PubChem BioAssay.

The nature of assay [1]: Wnt pathway potentiators raising nuclear beta-catenin – imaging, WNT3A-conditioned medium, mouse C2C12, NPC library, primary screen (AID 1117326; in the data active means nuclear beta-catenin stimulation mostly above about 4.2%, no sharp cut-off; inactive means mostly below about 10%; further: reference of the scale not given here). The conditions noted are these: stronger effect = higher value.
Assay [2] in a line: stimulators of insulin release from INS-1E, primary screen, cell-based, 5 mM glucose, NPC library (AID 1117329;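 active means compound raises insulin release from rat beta cells at 5 mM glucose, no numeric limit stated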; further: reference of the scale not given here). The following applies: rat INS-1E insulin secretion, at 10 µM, stronger effect = higher value.
A short description of assay [3]: growth inhibition of GSK3B-pretreated HCT116 cells – cell-based, CellTiter-Glo, 0.2 to 20 µM (AID 1117336;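 active means compounds lowering colon cancer cell viability after pretreatment blocking the GSK3B kinase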). The following applies: HCT116 viability after GSK3B inhibitor, at 20 µM, stronger effect = higher value. (Cellular ATP, detected with luciferase, serves as a proxy for viable cell number.)
Assay [4] in a line: inhibition of endothelial tube formation, primary screen, imaging, VEGF stimulated, CD31 staining, tube area, NPC library (AID 1117340;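 active means compound that reduces growth-factor-driven endothelial tube area in a mixed cell culture, no cutoff stated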). The conditions noted are these: VEGF-stimulated ADSC/ECFC co-culture, at 10 µM, stronger effect = higher value.
The nature of assay [5]: GLP1 release stimulators, primary, NCI-H716, NPC library (AID 1117341;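 active means compound raises GLP1 secretion from the human gut endocrine cells, with no numeric limit stated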; further: reference of the scale not given here). The conditions noted are these: NCI-H716 cells, at 10 µM, stronger effect = higher value.
A short description of assay [6]: HCT116 colon cancer cell growth inhibition, primary screen, CellTiter-Glo luminescence, NPC library (AID 1117342;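 active means compounds that lower survival of HCT116 colon cancer cells in the luminescence readout, no numeric limit stated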). The following applies: at 20 µM (top of the series).
Assay [7] can be described thus: reduced SW480 viability measured with CellTiter-Glo, NPC library, primary (AID 1117343;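 active means compounds that lower viability of the colon cancer cells in the luminescence readout, with no numeric limit stated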). The conditions noted are these: CellTiter-Glo luminescence; at 20 µM (top of the series) unless noted.
The nature of assay [8]: NPC library primary testing for decreased DLD-1 cell viability via CellTiter-Glo (AID 1117346;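 active means compounds that lower survival of DLD-1 colon cancer cells in the luminescence readout, no cutoff given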). The conditions noted are these: DLD-1 viability, CellTiter-Glo luminescence; at 20 µM (top of the series).
Assay [9] is described as follows: viability loss with induced miR-34 in A549 – imaging, A549 dox-inducible miR-34, nuclei and caspase counts, primary screen (AID 1347080). The conditions noted are these: A549 miR-34 inducible, Hoechst nuclei count, 48 h.
A short description of assay [10]: blockers of cellular phospholipid synthesis – cell-based, LOPAC library, screen 4, primary screen (AID 1347384; call rule not given here). The following applies: animal cells, phospholipid biosynthesis inhibition screen; at 10 µM.
Assay [11] can be described thus: galactose survival enhancers in mitochondrial complex I cybrids – cell-based, galactose medium, ATP luminescence, primary screen (AID 1645843;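 active means z-score of at least 1.8 in each of two replicates, scored against plate mean and spread of sample wells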;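 further: positive z means more ATP and so rescue of galactose-driven cybrid death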). The following applies: complex I mutant cybrid cells, 72 h, stronger effect = higher value.
Assay [12] can be described thus: MELAS cybrid and Rieske KO viability enhancers – cell-based, MELAS cybrids, Rieske KO mouse fibroblasts, CellTiter-Glo, primary screen (AID 1508586;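 active means mean z-score across replicates of 1.96 or higher in either the MELAS or the Rieske mutant cell line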;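 further: z relative to plate mean and SD of compound and empty wells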). The following applies: low glucose.
Where [13] appears, read: stronger effect = lower value, cell number ratio, induced over uninduced.
Where [14] appears, read: measured here: relative caspase fold change +Dox/-Dox.
Setting [15] is: measured here: total cells with miR-34 induction, stronger effect = lower value.
The mark [16] stands for this setting: measured here: total cells without miR-34 induction.
Setting [17] is: MELAS cybrid survival, CellTiter-Glo 48 h, stronger effect = higher value.
The mark [18] stands for this setting: Rieske KO mouse fibroblast survival, CellTiter-Glo 72 h.

Values joined by “and” are separate entries in the source; they are usually repeats but may differ in a detail not shown here. Equal entries are not always repeated. Active and inactive are the calls of the source.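 How the source made its calls, unless noted: active means compounds whose cell count with miR-34 switched on is under 0.7 times the count with it off; inactive means the rest.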

As to `NC1[C@H]2CN(c3nc4c(cc3F)c(=O)c(C(=O)O)cn4-c3ccc(F)cc3F)C[C@@H]12` (some centres not stated), the nuclear beta-catenin stimulation in [1] (at 10 µM) is -0.6% (inactive); in [1] (stimulation, at 2 µM) it was 0.5%. The insulin secretion stimulation in assay [2] is 17.5% (inactive). In addition, the viability decrease in [3] was 64.3% (active). Further, in assay [4], the tube area decrease is 26.1% (inactive). In addition, the GLP1 secretion stimulation in assay [5] is -0.1% (inactive). Also, the inhibition of viability in assay [6] was 58.4% (active). The figures for the viability decrease (inhibition) in assay [7] and in assay [8] were 82.9% (active) and 58.6% (active), respectively. For the same compound, the figures for the fold change in assay [9] (setting [13]) and in [9] (setting [14]) were 1.35 (inactive) and 1.08, respectively. Besides, the cell count in assay [9] (setting [15]) came out at 3150; in assay [9] (setting [16]), 2330. Further, in assay [10], the compound was classed as inactive. Further, the z-score in [11] was 2.21 (active).

With `COC(=O)C1=C(C#N)NC(C)=C(C(=O)OC(C)C)C1c1cccc([N+](=O)[O-])c1` (configuration not stated), the nuclear beta-catenin stimulation in assay [1] (at 10 µM) was -1.3% (inactive); in [1] (stimulation, at 2 µM), 2.3%. Moreover, in [2], the insulin secretion stimulation is -0.1% (inactive). The viability decrease in assay [3] was 9.8% (inactive). For the same compound, the tube area decrease in assay [4] is 9.9% (inactive). Further, the GLP1 secretion stimulation in [5] is -3.9% (inactive). For the same compound, the inhibition of viability in assay [6] is 56.2% (active). The viability decrease (inhibition) in [7] was 65.8% (active); in assay [8] it was 29.6% (active). Further, the values for the fold change in assay [9] (setting [13]) and in [9] (setting [14]) were 0.976 (inactive) and 0.643, respectively. In addition, the cell count in assay [9] (setting [15]) worked out at 7820; in assay [9] (setting [16]) it was 8010. For the same compound, the z-score in assay [12] (setting [17]) was -0.465 (inactive) and 0.607 (inactive); in assay [12] (setting [18]), 0.162 and 0.638.

Turning to `NC(=O)c1cn(Cc2c(F)cccc2F)nn1`, the nuclear beta-catenin stimulation in [1] (at 10 µM) is 0.5% (inactive); in assay [1] (stimulation, at 2 µM) it was 2.9%. In assay [2], the insulin secretion stimulation is -2.7% (inactive). The viability decrease in assay [3] was -3.55% (inactive). Moreover, the tube area decrease in [4] was -8.7% (inactive). Further, in assay [5], the GLP1 secretion stimulation was -0.1% (inactive). The inhibition of viability in assay [6] is 18.7% (inactive). Further, the figures for the viability decrease (inhibition) in [7] and in [8] were 11.5% (inactive) and 5.25% (inactive), respectively. The fold change in [9] (setting [13]) is 1.05 (inactive) and 0.933 (inactive); in assay [9] (setting [14]) it was 0.739 and 0.557. Also, the cell count in [9] (setting [15]) is 10500 and 8320; in [9] (setting [16]), 10000 and 8930. Besides, the compound was called inactive in assay [10]. Moreover, the z-score in assay [12] (setting [17]) is -0.0452 (inactive); in [12] (setting [18]), -0.156; in [11] it was 0.155 (inactive).

As for `NC(CO)(CO)CO`, the nuclear beta-catenin stimulation in assay [1] (at 10 µM) was 1.8% (inactive); in assay [1] (stimulation, at 2 µM) it was 3.7%. In assay [2], the insulin secretion stimulation is -0.6% (inactive). The viability decrease in [3] is -2.3% (inactive). In [4], the tube area decrease is -6% (inactive). The GLP1 secretion stimulation in assay [5] was 3.3% (inactive). Besides, in assay [6], the inhibition of viability is -37% (inactive). The viability decrease (inhibition) in assay [7] was -8% (inactive); in assay [8], 2.75% (inactive). Further, the fold change in assay [9] (setting [13]) is 0.909 (inactive); in assay [9] (setting [14]), 0.61. The cell count is 8750 in [9] (setting [15]) and 9620 in [9] (setting [16]). For the same compound, the z-score in assay [12] (setting [17]) is -0.338 (inactive); in [12] (setting [18]) it was -0.156.

With `Nc1cc(=O)[nH]c(N)n1`, the nuclear beta-catenin stimulation in [1] (at 10 µM) is 1.3% (inactive); in assay [1] (stimulation, at 2 µM), 1.3%. Further, in assay [2], the insulin secretion stimulation was -1.5% (inactive). For the same compound, the viability decrease in [3] was 7.7% (inactive). Besides, the tube area decrease in assay [4] was -14.1% (inactive). In [5], the GLP1 secretion stimulation is -2.3% (inactive). Besides, the inhibition of viability in [6] is -16.3% (inactive). Further, the viability decrease (inhibition) in [7] is 71.1% (active); in [8] it was 13.6% (inactive). The fold change in assay [9] (setting [13]) was 0.958 (inactive); in assay [9] (setting [14]), 1.28. For the same compound, the cell count came to 9880 in assay [9] (setting [15]) and 10300 in assay [9] (setting [16]). Further, the compound was classed as inactive in [10]. Moreover, in assay [11], the z-score is 0.355 (inactive).
